Hits are enriched below; roughly 11% of the tested compounds scored in any of these assays.
G9a inh = qHTS Assay for Inhibitors of Histone Lysine Methyltransferase G9a | 350,000 compounds, 8.8% hits | Histone-lysine N-methyltransferase EHMT2 (Homo sapiens), Q96KQ7 | G9a H3K9 monomethylation, AlphaScreen, 2 h | Potency, µM (doses to about 102 µM), actives largely listed as inhibitors; further: nearly all actives have a fitted effect of over 75% in size
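Compounds were preincubated with 20 nM G9a for 15 min, after which biotinylated H3K9 peptide (500 nM) and SAM (20 uM) started a 2 h room-temperature reaction. Monomethylated product was quantified by antibody-based AlphaScreen chemiluminescence.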
HP1b chromo inh = HTS for Inhibitors of HP1-beta Chromodomain Interactions with Methylated Histone Tails. Chromobox protein homolog 1 (Homo sapiens), P83916. AlphaScreen HP1-beta / biotin-H3K9me3 peptide binding. Potency, µM (highest dose often 114 µM), most hits filed as inhibitors. 390,000 compounds, 0.56% hits. AID 540317, 2011; further: nearly all actives have a fitted effect of over 70% in size
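AlphaScreen: HP1-beta (50 nM) preformed 30 min with biotin-H3(1-18)K9me3 peptide (50 nM) in PBS pH 7.4, 0.01% Tween-20. Compound added for 30 min at RT, then streptavidin donor/nickel chelate acceptor beads (10 ug/mL) for 30 min.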
BAZ2B block = qHTS Assay for Inhibitors of BAZ2B. Potency, µM (doses to about 114 µM), usual class: inhibitors. Bromodomain adjacent to zinc finger domain protein 2B (Homo sapiens), Q9UIF8. AlphaScreen BAZ2B-H3K14Ac peptide displacement. 360,000 compounds, 4.4% hits; further: nearly all actives have a fitted effect of over 60% in size
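BAZ2B 50 nM plus b-H3(5-23)K14Ac 50 nM, PBS pH 7.4/0.01% Tween-20, 30 min RT; compound added (max 110 uM), 30 min RT; streptavidin donor/Ni-chelate acceptor beads 10 ug/mL final, 20 min dark; AlphaScreen read.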
JMJD2A Tudor = qHTS Assay for Inhibitors of JMJD2A-Tudor Domain | Lysine-specific demethylase 4A (Homo sapiens), O75164 | AlphaScreen JMJD2A-Tudor / H3K4me3 peptide binding | Potency, µM (doses to about 114 µM), most hits filed as inhibitors | 390,000 compounds, 4.4% hits | AID 504339, 2011; further: nearly all actives have a fitted effect of over 50% in size
L3MBTL1 inh = qHTS Assay for the Inhibitors of L3MBTL1; Lethal(3)malignant brain tumor-like protein 1 (Homo sapiens), Q9Y468; AlphaScreen L3MBTL1–H3K9me1 peptide binding; Potency, µM (doses to about 57.1 µM), actives largely listed as inhibitors; 230,000 compounds, 0.66% hits; AID 485360, 2010; further: nearly all actives have a fitted effect of over 60% in size
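AlphaScreen assay: L3MBTL1 (50 nM final) was preincubated 30 min at room temperature with biotinylated H3(1-15)K9me1 peptide (75 nM final), then 30 min with library compounds; streptavidin donor and nickel chelate acceptor beads (10 ug/mL final) added, 30 min dark.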
Each line names hits and unclear results; the compound was inactive in the other large screens. The call rests on the fitted dose curve; in most records, active means well fitted inhibition curve with a large enough effect; inconclusive means small, poorly fitted or top-dose-only effect; inactive means no such curve, though single readings can be large or run the other way.

CCCS(=O)(=O)c1c(S(=O)(=O)CCC)c2cnccn2c1C(=O)c1ccc(CC)cc1	none
Cc1ccc(S(=O)(=O)NN2C(=O)/C(=C/c3cccc(F)c3)SC2=S)cc1	BAZ2B block inconclusive (no result: L3MBTL1 inh)
c1cc(N2CCCC2)ccc1C(c1nnnn1C1CCCCC1)N1CCOCC1 (centres undefined)	G9a inh 10µM, BAZ2B block inconclusive, JMJD2A Tudor inconclusive
CN1CCN(C(c2cccnc2)c2ccc3cccnc3c2O)CC1 (centres undefined)	G9a inh inconclusive, HP1b chromo inh inconclusive, BAZ2B block 10µM, JMJD2A Tudor inconclusive (no result: L3MBTL1 inh)
COc1cc(OC)c(OC)cc1/C=N/N(C)c1ccccc1	G9a inh 8.9µM, HP1b chromo inh 16µM, BAZ2B block 32µM, JMJD2A Tudor 45µM (no result: L3MBTL1 inh)
Cc1cccc(/C=C/C(=O)c2cc(Br)ccc(=O)c2O)c1	G9a inh inconclusive, HP1b chromo inh inconclusive, BAZ2B block 45µM, JMJD2A Tudor inconclusive (no result: L3MBTL1 inh)
Cn1cc(Br)c(C(=O)Nc2c(F)c(F)c(F)c(F)c2F)n1	none
CCOc1ccccc1OCCCOc1ccc(C)cc1Br	none (no result: G9a inh)
COc1ccc(S(=O)(=O)CCC(=O)Nc2cc(C)ccc2OC)cc1	G9a inh 28µM (no result: L3MBTL1 inh)
Cc1nc2[nH]c(=S)n(C)c(=O)c2nc1C	G9a inh 45µM, JMJD2A Tudor 89µM
CCN(CC)C(=O)c1sc(NC(=O)c2cc(-c3ccc(C)s3)nc3ccccc23)c(C(=O)OC)c1C	G9a inh 40µM
CCOc1ccc(N2C(=O)CC(Sc3n[nH]c(-c4ccccc4)n3)C2=O)cc1 (centres undefined)	HP1b chromo inh inconclusive, JMJD2A Tudor 4.47µM
N#Cc1c(N(CCO)CCO)nc(N)c2c(N)nc3c(c12)CC(=O)N3Cc1cccs1	G9a inh 44.7µM, BAZ2B block inconclusive, JMJD2A Tudor inconclusive
COCCN(C(=O)Cc1ccc(S(=O)(=O)N2CCOCC2)s1)c1c(N)n(CC(C)C)c(=O)[nH]c1=O	none (no result: G9a inh, BAZ2B block, L3MBTL1 inh)
C=Cc1ccc(Cn2c(=O)n(-c3ccc(C)cc3)c(=O)c3c2c2cc(OC)ccc2n3C)cc1	G9a inh inconclusive (no result: L3MBTL1 inh)
CCCn1cc(SCC(=O)NCc2ccco2)c2ccccc21	G9a inh 40µM, BAZ2B block inconclusive
CCOC(=O)C1=C(C)N=c2s/c(=C3\C(=O)Nc4ccccc43)c(=O)n2C1c1ccc2c(c1)OCO2 (centres undefined)	G9a inh inconclusive, JMJD2A Tudor inconclusive
CCOc1cc(-c2nc(-c3ccc(-c4ccc(C)cc4)nc3OC)no2)cc(OCC)c1OCC	none (no result: L3MBTL1 inh)
O=C(CN1CCCc2ccccc21)N/N=C/c1ccccc1	G9a inh 45µM, BAZ2B block inconclusive
CN(C)c1ccc(N=Nc2ccc(S(N)(=O)=O)cc2)cc1	G9a inh inconclusive, BAZ2B block inconclusive (no result: L3MBTL1 inh)
CCOc1ccc(NCc2cccn2-c2nnc(N3CCC(C(=O)NCCCN4CCCCC4CC)CC3)s2)cc1 (centres undefined)	G9a inh 50µM, BAZ2B block inconclusive, JMJD2A Tudor 28µM (no result: L3MBTL1 inh)
COCc1nc2ccccc2n1Cc1ccc(C(C)(C)C)cc1	none (no result: L3MBTL1 inh)
CCOc1ccc2nc(NC(=O)Cn3cnc4c3c(=O)n(C)c(=O)n4C)sc2c1	G9a inh 79µM
O=C(COC(=O)C1CC2CCCC(C1)C2=O)NNC(=O)c1ccccc1F (centres undefined)	none
COc1ccccc1N(CC(=O)Nc1ccc2c(c1)OCO2)S(=O)(=O)c1ccc(C)cc1	BAZ2B block inconclusive (no result: L3MBTL1 inh)
O=C(C1=C(O)C(=O)N(CC2CCCO2)C1c1ccccc1)c1ccco1 (centres undefined)	G9a inh 45µM (no result: L3MBTL1 inh)
CN(C)c1oc(-c2ccccc2Cl)nc1P(=O)(c1ccccc1)c1ccccc1	G9a inh inconclusive, BAZ2B block inconclusive, JMJD2A Tudor 56µM (no result: L3MBTL1 inh)
COC(=O)c1cc(NC2c3ncccc3C(=O)N2Cc2ccccc2)cc(C(=O)OC)c1 (centres undefined)	none
CCN(CCCNC(=O)COc1cc(=O)n(C)c2ccccc12)c1ccccc1	JMJD2A Tudor inconclusive
Cc1ccc2nc(-c3ccc(NS(=O)(=O)c4ccccc4)cc3)sc2c1	none
Cc1cc(/C=C2/C(=O)NN(c3ccccc3)C2=O)c(C)n1-c1cccc(O)c1	G9a inh 22µM, BAZ2B block inconclusive, L3MBTL1 inh inconclusive
CCOC(=O)c1sc(NC(=O)C2CCCO2)c(C(=O)OCC)c1C (centres undefined)	BAZ2B block 56µM (no result: HP1b chromo inh, JMJD2A Tudor, L3MBTL1 inh)
C#CCOCCOCCOCCNc1nc(N2CCN(C(=O)[C@H]([C@@H](C)CC)n3cc(CCCCN)nn3)CC2)nc(N2CCN(C(=O)[C@H]([C@@H](C)CC)n3cc(CCCN=C(N)N)nn3)CC2)n1	none
O=C(Cc1ccc(F)cc1)OCC(=O)c1cc2ccccc2o1	G9a inh inconclusive
O=C(Nc1cccc(F)c1)c1ccc(-c2ccccc2)s1	none (no result: L3MBTL1 inh)
COc1ccc(OC)c(NC(=O)CN2C(=O)COc3ccc(S(=O)(=O)NC4CCCC4)cc32)c1	none (no result: L3MBTL1 inh)
CCc1ccc(/C=C/C(=O)c2cc(Br)ccc(=O)c2O)cc1	G9a inh inconclusive, HP1b chromo inh inconclusive, BAZ2B block 45µM, JMJD2A Tudor 79µM (no result: L3MBTL1 inh)
S=c1[nH]nc(-c2ccc(Cl)cc2)n1-c1ccc2c(c1)OCCO2	G9a inh 1.78µM, JMJD2A Tudor inconclusive
CCCCN(C)S(=O)(=O)c1ccc(C(=O)Nc2nnc(-c3ccco3)o2)cc1	none (no result: BAZ2B block, L3MBTL1 inh)
CC(=O)Oc1ccccc1/C=C/c1ccc2ccccc2[n+]1C	BAZ2B block inconclusive, JMJD2A Tudor inconclusive (no result: G9a inh)
CC1(C)CC2(C)Nc3ccccc3N2C(=S)N1 (centres undefined)	none
CNC(=O)C1CCC(Cn2c(=O)c3sccc3n(CC(=O)N3CCCC(C)C3)c2=O)CC1 (centres undefined)	none (no result: L3MBTL1 inh)
C#CCOCCOCCOCCNc1nc(N2CCN(C(=O)C([C@@H](C)CC)n3cc(C(N)CC(C)C)nn3)CC2)nc(N2CCN(C(=O)[C@H](CCC(=O)O)n3cc(C(N)[C@H](C)CC)nn3)CC2)n1 (some centres undefined)	BAZ2B block inconclusive, JMJD2A Tudor 71µM
CC1(C)Cc2cccc(OCC(O)CNCc3ccccn3)c2O1 (centres undefined)	G9a inh inconclusive, BAZ2B block inconclusive, JMJD2A Tudor 89µM
CCOc1ccc2nc(NC(=O)CN3CCN(C)CC3)sc2c1	G9a inh 35µM, BAZ2B block inconclusive
CC(=O)Oc1ccc(N2C(=O)C3C(C2=O)C(C(=O)c2ccc(Cl)cc2)N2CCCC32)cc1 (centres undefined)	HP1b chromo inh inconclusive, JMJD2A Tudor 44.7µM

Bioassay records (PubChem)
